# Experimental data published in publication PMC7862700, “An all-to-all approach to the identification of sequence-specific readers for epigenetic DNA modifications on cytosine”.
# What was measured:
# Assay in all cases: DAPPL (digital affinity profiling via proximity ligation, sequencing); 10 mM Tris-HCl pH 7.5, 50 mM NaCl, 1 mM DTT, 4% glycerol, room temperature, 30 min; GST-TFs on glutathione beads, 16-mer random dsDNA library, 0.1% formaldehyde crosslink after washing; high values mean tight binding
# Conditions in all cases: protein: recombinant; tags: N-terminal GST; dsDNA, one strand shown
# [1] = molecular target: T1, FLI1 (Homo sapiens, UniProt Q01543 1-452)
# T1 sequence: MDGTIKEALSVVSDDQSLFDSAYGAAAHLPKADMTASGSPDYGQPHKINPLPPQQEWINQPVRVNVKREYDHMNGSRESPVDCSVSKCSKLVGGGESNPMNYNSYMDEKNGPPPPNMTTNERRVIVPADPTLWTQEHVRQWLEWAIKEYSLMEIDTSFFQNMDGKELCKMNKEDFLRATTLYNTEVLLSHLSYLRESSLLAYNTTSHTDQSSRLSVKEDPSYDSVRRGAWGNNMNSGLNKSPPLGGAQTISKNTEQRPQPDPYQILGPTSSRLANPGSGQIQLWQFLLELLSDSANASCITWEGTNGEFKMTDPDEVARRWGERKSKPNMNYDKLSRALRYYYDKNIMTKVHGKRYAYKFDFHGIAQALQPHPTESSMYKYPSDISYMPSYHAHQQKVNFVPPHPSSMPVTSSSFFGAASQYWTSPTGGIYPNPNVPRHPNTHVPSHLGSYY
# Outline: (§1)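 Each value of binding signal is a hexamer's read frequency for a factor divided by the same hexamer's frequency in the tag-only sample. Barcoded, bead-captured GST fusions of human transcription factors made in yeast were pooled with that sample and incubated with 200 nmole of a random double-stranded 16-mer DNA library in Tris/NaCl/DTT/glycerol buffer at room temperature for 30 min. Washing, 0.1% formaldehyde crosslinking, proximity ligation, PCR and Illumina NextSeq500 sequencing followed.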
# [2] = molecular target: T2, ELK1 (Homo sapiens, UniProt P19419 1-428)
# T2 sequence: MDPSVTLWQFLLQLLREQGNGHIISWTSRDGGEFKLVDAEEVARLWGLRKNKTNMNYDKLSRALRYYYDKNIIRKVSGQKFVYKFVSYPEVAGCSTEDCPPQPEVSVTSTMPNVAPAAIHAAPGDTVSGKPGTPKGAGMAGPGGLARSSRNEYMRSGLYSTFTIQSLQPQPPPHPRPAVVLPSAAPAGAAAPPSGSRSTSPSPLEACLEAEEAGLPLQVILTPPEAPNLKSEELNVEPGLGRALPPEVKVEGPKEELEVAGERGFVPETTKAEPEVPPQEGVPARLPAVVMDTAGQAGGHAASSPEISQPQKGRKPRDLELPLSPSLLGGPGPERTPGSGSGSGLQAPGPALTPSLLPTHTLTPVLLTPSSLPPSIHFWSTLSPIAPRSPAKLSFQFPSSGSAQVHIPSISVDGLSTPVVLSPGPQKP
# Outline: as §1
# [3] = molecular target: T3, GABPA (Homo sapiens, UniProt Q06546 1-454)
# T3 sequence: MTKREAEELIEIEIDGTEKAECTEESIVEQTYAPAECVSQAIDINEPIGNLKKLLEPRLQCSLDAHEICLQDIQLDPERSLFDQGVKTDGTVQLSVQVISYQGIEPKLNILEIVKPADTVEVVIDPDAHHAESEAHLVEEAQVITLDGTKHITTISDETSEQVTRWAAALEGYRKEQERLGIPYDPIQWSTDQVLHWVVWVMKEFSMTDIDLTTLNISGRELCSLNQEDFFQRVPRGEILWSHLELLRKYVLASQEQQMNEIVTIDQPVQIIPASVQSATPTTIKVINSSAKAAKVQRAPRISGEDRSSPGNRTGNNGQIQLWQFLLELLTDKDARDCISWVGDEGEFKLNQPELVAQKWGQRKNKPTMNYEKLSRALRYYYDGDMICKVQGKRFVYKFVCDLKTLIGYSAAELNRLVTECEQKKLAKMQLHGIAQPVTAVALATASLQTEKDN
# Outline: as §1
# [4] = molecular target: T4, ERG (Homo sapiens, UniProt P11308 1-479)
# T4 sequence: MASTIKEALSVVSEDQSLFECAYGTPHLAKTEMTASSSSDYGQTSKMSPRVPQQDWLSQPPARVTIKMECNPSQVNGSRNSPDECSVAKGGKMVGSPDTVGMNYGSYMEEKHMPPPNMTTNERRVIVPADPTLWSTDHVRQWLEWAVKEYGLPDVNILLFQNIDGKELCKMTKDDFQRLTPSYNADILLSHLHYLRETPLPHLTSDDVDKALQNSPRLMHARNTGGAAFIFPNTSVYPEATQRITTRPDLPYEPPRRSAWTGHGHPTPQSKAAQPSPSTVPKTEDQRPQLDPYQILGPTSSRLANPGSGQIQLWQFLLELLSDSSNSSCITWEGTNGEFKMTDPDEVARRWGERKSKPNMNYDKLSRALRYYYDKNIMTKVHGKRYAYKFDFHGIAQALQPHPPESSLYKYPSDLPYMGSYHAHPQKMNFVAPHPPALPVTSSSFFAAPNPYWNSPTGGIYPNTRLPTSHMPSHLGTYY
# Outline: as §1
# [5] = molecular target: ELF1 (Homo sapiens, UniProt P32519 1-619)
# Chain of ELF1 (P32519 whole entry): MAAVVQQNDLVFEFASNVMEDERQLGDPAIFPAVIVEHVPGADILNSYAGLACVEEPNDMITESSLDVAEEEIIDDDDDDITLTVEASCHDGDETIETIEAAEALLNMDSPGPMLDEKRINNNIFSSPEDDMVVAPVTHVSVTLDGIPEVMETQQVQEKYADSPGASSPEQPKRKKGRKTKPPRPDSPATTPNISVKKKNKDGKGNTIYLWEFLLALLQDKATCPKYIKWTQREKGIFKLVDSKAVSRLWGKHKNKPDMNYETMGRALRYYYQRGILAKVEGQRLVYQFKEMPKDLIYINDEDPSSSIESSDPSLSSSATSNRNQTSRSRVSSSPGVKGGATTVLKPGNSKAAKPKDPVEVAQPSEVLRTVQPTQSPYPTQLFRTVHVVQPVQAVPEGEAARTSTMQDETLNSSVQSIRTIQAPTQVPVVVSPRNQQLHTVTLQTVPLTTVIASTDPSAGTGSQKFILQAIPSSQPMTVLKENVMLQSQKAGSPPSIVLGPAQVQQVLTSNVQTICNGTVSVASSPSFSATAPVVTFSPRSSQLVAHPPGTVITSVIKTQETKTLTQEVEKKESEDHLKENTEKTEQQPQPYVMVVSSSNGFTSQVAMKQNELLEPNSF
# Outline: as §1
# [6] = molecular target: T5, EHF (Homo sapiens, UniProt Q9NZC4 1-300)
# T5 sequence: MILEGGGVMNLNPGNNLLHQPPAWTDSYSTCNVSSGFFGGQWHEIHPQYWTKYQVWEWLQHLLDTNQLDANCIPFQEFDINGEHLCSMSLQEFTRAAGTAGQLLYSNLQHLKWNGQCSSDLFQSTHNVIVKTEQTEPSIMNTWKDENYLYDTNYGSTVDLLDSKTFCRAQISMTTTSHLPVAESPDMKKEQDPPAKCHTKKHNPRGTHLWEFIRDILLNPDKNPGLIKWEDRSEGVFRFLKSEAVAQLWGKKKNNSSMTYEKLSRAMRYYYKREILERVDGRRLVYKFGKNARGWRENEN
# Outline: as §1
# [7] = molecular target: SPI1 (Homo sapiens, UniProt P17947 1-270)
# Outline: as §1
# [8] = molecular target: SPIB (Homo sapiens, UniProt Q01892 1-262)
# Chain of SPIB (Q01892 whole entry): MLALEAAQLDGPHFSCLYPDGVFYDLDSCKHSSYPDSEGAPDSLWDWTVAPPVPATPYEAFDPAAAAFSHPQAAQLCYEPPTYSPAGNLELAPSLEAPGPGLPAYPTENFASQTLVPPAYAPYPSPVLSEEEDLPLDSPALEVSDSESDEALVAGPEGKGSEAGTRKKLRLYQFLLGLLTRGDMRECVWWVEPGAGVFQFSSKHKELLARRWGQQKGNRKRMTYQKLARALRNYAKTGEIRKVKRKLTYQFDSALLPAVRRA
# Outline: as §1
# [9] = molecular target: T6, ELK3 (Homo sapiens, UniProt P41970 1-407)
# T6 sequence: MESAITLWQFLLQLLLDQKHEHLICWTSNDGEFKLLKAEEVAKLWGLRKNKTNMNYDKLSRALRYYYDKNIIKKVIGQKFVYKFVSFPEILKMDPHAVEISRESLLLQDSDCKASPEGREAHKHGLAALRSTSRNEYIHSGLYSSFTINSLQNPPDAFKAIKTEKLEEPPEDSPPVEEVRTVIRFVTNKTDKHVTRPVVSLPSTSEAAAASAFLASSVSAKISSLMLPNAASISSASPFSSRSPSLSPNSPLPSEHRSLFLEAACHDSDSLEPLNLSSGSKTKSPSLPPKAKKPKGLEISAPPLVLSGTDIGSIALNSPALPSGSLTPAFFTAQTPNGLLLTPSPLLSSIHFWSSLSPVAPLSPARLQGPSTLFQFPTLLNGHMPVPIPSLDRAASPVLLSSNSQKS
# Outline: as §1
sequence,measurement,setting,value
CCGCTA,binding signal,[1],"1.45 fold enrichment (6-mer frequency, TF over GST control)"
same,binding signal,[2],"1.37 fold enrichment (6-mer frequency, TF over GST control)"
same,binding signal,[3],"1.2 fold enrichment (6-mer frequency, TF over GST control)"
same,binding signal,[4],"1.37 fold enrichment (6-mer frequency, TF over GST control)"
same,binding signal,[5],"1.27 fold enrichment (6-mer frequency, TF over GST control)"
same,binding signal,[6],"1.41 fold enrichment (6-mer frequency, TF over GST control)"
same,binding signal,[7],"1.51 fold enrichment (6-mer frequency, TF over GST control)"
same,binding signal,[8],"1.46 fold enrichment (6-mer frequency, TF over GST control)"
same,binding signal,[9],"1.37 fold enrichment (6-mer frequency, TF over GST control)"
GGACAT,binding signal,[1],"1.19 fold enrichment (6-mer frequency, TF over GST control)"
same,binding signal,[2],"1.19 fold enrichment (6-mer frequency, TF over GST control)"
same,binding signal,[3],"1.24 fold enrichment (6-mer frequency, TF over GST control)"
same,binding signal,[4],"1.24 fold enrichment (6-mer frequency, TF over GST control)"
same,binding signal,[5],"1.19 fold enrichment (6-mer frequency, TF over GST control)"
same,binding signal,[6],"1.19 fold enrichment (6-mer frequency, TF over GST control)"
same,binding signal,[7],"1.13 fold enrichment (6-mer frequency, TF over GST control)"
same,binding signal,[8],"1.14 fold enrichment (6-mer frequency, TF over GST control)"
same,binding signal,[9],"1.19 fold enrichment (6-mer frequency, TF over GST control)"
TGATAT,binding signal,[1],"1.13 fold enrichment (6-mer frequency, TF over GST control)"
same,binding signal,[2],"1.11 fold enrichment (6-mer frequency, TF over GST control)"
same,binding signal,[3],"1.15 fold enrichment (6-mer frequency, TF over GST control)"
same,binding signal,[4],"1.12 fold enrichment (6-mer frequency, TF over GST control)"
same,binding signal,[5],"1.11 fold enrichment (6-mer frequency, TF over GST control)"
same,binding signal,[6],"1.08 fold enrichment (6-mer frequency, TF over GST control)"
same,binding signal,[7],"1.08 fold enrichment (6-mer frequency, TF over GST control)"
same,binding signal,[8],"1.05 fold enrichment (6-mer frequency, TF over GST control)"
same,binding signal,[9],"1 fold enrichment (6-mer frequency, TF over GST control)"
CCATCA,binding signal,[1],"1.26 fold enrichment (6-mer frequency, TF over GST control)"
same,binding signal,[2],"1.21 fold enrichment (6-mer frequency, TF over GST control)"
same,binding signal,[3],"1.22 fold enrichment (6-mer frequency, TF over GST control)"
same,binding signal,[4],"1.15 fold enrichment (6-mer frequency, TF over GST control)"
same,binding signal,[5],"1.29 fold enrichment (6-mer frequency, TF over GST control)"
same,binding signal,[6],"1.18 fold enrichment (6-mer frequency, TF over GST control)"
same,binding signal,[7],"1.19 fold enrichment (6-mer frequency, TF over GST control)"
same,binding signal,[8],"1.17 fold enrichment (6-mer frequency, TF over GST control)"
same,binding signal,[9],"1.2 fold enrichment (6-mer frequency, TF over GST control)"
CTAAAG,binding signal,[1],"1.39 fold enrichment (6-mer frequency, TF over GST control)"
same,binding signal,[2],"1.35 fold enrichment (6-mer frequency, TF over GST control)"
same,binding signal,[3],"1.45 fold enrichment (6-mer frequency, TF over GST control)"
same,binding signal,[4],"1.36 fold enrichment (6-mer frequency, TF over GST control)"
same,binding signal,[5],"1.39 fold enrichment (6-mer frequency, TF over GST control)"
same,binding signal,[6],"1.35 fold enrichment (6-mer frequency, TF over GST control)"
same,binding signal,[7],"1.3 fold enrichment (6-mer frequency, TF over GST control)"
same,binding signal,[8],"1.31 fold enrichment (6-mer frequency, TF over GST control)"
same,binding signal,[9],"1.49 fold enrichment (6-mer frequency, TF over GST control)"
TGATTT,binding signal,[1],"1.29 fold enrichment (6-mer frequency, TF over GST control)"
same,binding signal,[2],"1.2 fold enrichment (6-mer frequency, TF over GST control)"
same,binding signal,[3],"1.33 fold enrichment (6-mer frequency, TF over GST control)"
same,binding signal,[4],"1.35 fold enrichment (6-mer frequency, TF over GST control)"
same,binding signal,[5],"1.23 fold enrichment (6-mer frequency, TF over GST control)"
same,binding signal,[6],"1.18 fold enrichment (6-mer frequency, TF over GST control)"
same,binding signal,[7],"1.21 fold enrichment (6-mer frequency, TF over GST control)"
same,binding signal,[8],"1.23 fold enrichment (6-mer frequency, TF over GST control)"
same,binding signal,[9],"1.11 fold enrichment (6-mer frequency, TF over GST control)"
CACAAT,binding signal,[1],"1.12 fold enrichment (6-mer frequency, TF over GST control)"
same,binding signal,[2],"1.07 fold enrichment (6-mer frequency, TF over GST control)"
same,binding signal,[3],"1.12 fold enrichment (6-mer frequency, TF over GST control)"
same,binding signal,[4],"1.11 fold enrichment (6-mer frequency, TF over GST control)"
same,binding signal,[5],"1.17 fold enrichment (6-mer frequency, TF over GST control)"
same,binding signal,[6],"1.07 fold enrichment (6-mer frequency, TF over GST control)"
same,binding signal,[7],"1.02 fold enrichment (6-mer frequency, TF over GST control)"
same,binding signal,[8],"1.16 fold enrichment (6-mer frequency, TF over GST control)"
same,binding signal,[9],"1.26 fold enrichment (6-mer frequency, TF over GST control)"
ATGATT,binding signal,[1],"1.22 fold enrichment (6-mer frequency, TF over GST control)"
same,binding signal,[2],"1.25 fold enrichment (6-mer frequency, TF over GST control)"
same,binding signal,[3],"1.37 fold enrichment (6-mer frequency, TF over GST control)"
same,binding signal,[4],"1.21 fold enrichment (6-mer frequency, TF over GST control)"
same,binding signal,[5],"1.21 fold enrichment (6-mer frequency, TF over GST control)"
same,binding signal,[6],"1.22 fold enrichment (6-mer frequency, TF over GST control)"
same,binding signal,[7],"1.17 fold enrichment (6-mer frequency, TF over GST control)"
same,binding signal,[8],"1.22 fold enrichment (6-mer frequency, TF over GST control)"
same,binding signal,[9],"1.09 fold enrichment (6-mer frequency, TF over GST control)"
